The panel holds about 83,000 compounds, 20% with a hit somewhere; the sample as a whole holds those more often.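 Values shown are percent growth following 48 h exposure of cells in 96-well plates to a single concentration of compound; below 10 was considered active.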 Values without a mark were called inactive. Calls of active or inactive are those of the source.
Columns and labels:
Assay in all cases: NCI-60 one-dose screen, 48 h (100 = growth as untreated, 0 = no growth, -100 = all killed)
Conditions in all cases: 10 µM unless noted
[1] = system: SR leukemia
[2] = system: RPMI-8226 leukemia
[3] = system: OVCAR-8 ovarian
[4] = system: OVCAR-5 ovarian
[5] = system: OVCAR-4 ovarian
[6] = system: SK-OV-3 ovarian
[7] = system: IGROV1 ovarian
[8] = system: OVCAR-3 ovarian
[9] = system: HS 578T breast
[10] = system: NCI/ADR-RES ovarian
[11] = system: T-47D breast
[12] = system: BT-549 breast
[13] = system: MDA-MB-435 melanoma
[14] = system: SW-620 colon
[15] = system: MCF7 breast
[16] = system: HCT-116 colon
[17] = system: HCC-2998 colon
[18] = system: KM12 colon

| Structure (SMILES) | growth [1] | growth [2] | growth [3] | growth [4] | growth [5] | growth [6] | growth [7] | growth [8] | growth [9] | growth [10] | growth [11] | growth [12] | growth [13] | growth [14] | growth [15] | growth [16] | growth [17] | growth [18] |
| --- | --- | --- | --- | --- | --- | --- | --- | --- | --- | --- | --- | --- | --- | --- | --- | --- | --- | --- |
| COc1cc(-c2nc(SCCC(C)C)nc(NNC(=O)c3ccncc3)c2C#N)cc(OC)c1OC | 105% | 100% | 70% | 61% | 90.6% | 31.9% | 2.47% (active) | 73.5% | 8.27% (active) | 74.1% | 43% | 104% | 90.1% | 110% | 74.7% | 84.5% | 92.1% | 86.5% |
| C=CC(=O)N1CCC=C(c2cc3c(N[C@H](C)c4ccccc4)ncnc3[nH]2)C1 | 32.9% | 41.8% | 66.4% | 49.8% | 45.4% | -6.72% (active) | 14.5% | 56.2% | 69% | 73.7% | 29.7% | 89.8% | 74.5% | 91.7% | 49.5% | 71.8% | 93.8% | 90.5% |
| CC(=O)C1=C(C)NC(NN)=NC1c1cccc(Cl)c1 (stereo not drawn) | 96.5% | 99.7% | 103% | 99.4% | 104% | 102% | 97.7% | 123% | 114% | 107% | 101% | 119% | 103% | 108% | 92.3% | 105% | 127% | 102% |
| O=C(Nc1ccc(F)c(F)c1)c1cc(-c2ccc(F)cc2F)ccc1O | 32.8% | -11.4% (active) | 9.13% (active) | 12.1% | 10% | 6.7% (active) | 14.9% | 7.32% (active) | -0.443% (active) | 2.02% (active) | 3.6% (active) | -1.22% (active) | 1.2% (active) | 12.3% | 0.642% (active) | 6.45% (active) | 15.5% | 0.724% (active) |
| CC1(C)CC[C@]23CC[C@]4(C)[C@H](CC[C@@H]5[C@@]6(C)CCCN(CO)C(C)(C)[C@@H]6CC[C@]54C)[C@H]2[C@H]1OC3 | 1.43% (active) | 21.8% | 101% | 95.9% | 85.6% | 118% | 69% | 66.6% | 91.3% | 101% | 57.3% | 85.5% | 88.7% | 9.58% (active) | 17.1% | 22.1% | 3.53% (active) | 56.4% |
| Nc1cc(-c2c[nH]c3ccc(Br)cc23)nc2cc(-c3c[nH]c4ccc(Br)cc34)nn12 | -1.79% (active) | 15.9% | 24.5% | 7.96% (active) | 40.8% | 116% | 22.2% | 22.6% | 54.4% | 35.5% | 39.3% | 76.4% | -20.3% (active) | 5.89% (active) | 8.21% (active) | -72% (active) | -3.56% (active) | -23.2% (active) |
| Cc1ccc(S(=O)(=O)N(CC[C@@H]2C[C@H]2c2cc3ccccc3o2)S(=O)(=O)c2ccc(C)cc2)cc1 | 128% | 101% | 96.8% | 98% | 76.8% | 101% | 101% | 108% | 98.6% | 94% | 78.3% | 98% | 104% | 95.2% | 79.6% | 92.5% | 100% | 103% |
| CCc1cccc(NC(=O)CNc2cc(S(=O)(=O)N(C)C)cc(C)c2C)c1 | 83.8% | 65.7% | 97.7% | 84.1% | 56.3% | 107% | 74% | 112% | 97.2% | 100% | 88.8% | 97.3% | 92.4% | 97.6% | 91.7% | 91.3% | 123% | 98.9% |
| O=C(NNc1nc2cc(F)ccc2n2c(CO)ccc12)c1cnccn1 | 5.16% (active) | 21% | 10.9% | 36.4% | 20.5% | 9.3% (active) | 14.9% | 33.4% | 68.3% | 3.02% (active) | 11.7% | 22.6% | 27.3% | 21.3% | 8.73% (active) | 17.7% | 44.5% | 22.2% |
| COc1ccc(-c2cc(-c3ccc(Cl)cc3)c(C#N)c(=O)n2Cc2ccc(C(=O)O)cc2)cc1 | 28.9% | 79.9% | 99% | 105% | 88.6% | 114% | 96.9% | 6.02% (active) | 31.9% | 83.6% | 48.7% | 62.8% | 21.1% | 94.8% | 33.3% | 77.7% | 95.6% | 43.2% |
| O=S(=O)(NCCCNc1nccc(-c2[nH]c(-c3ccccc3)nc2-c2ccc(Cl)c(O)c2)n1)c1cccc(F)c1 | 39.4% | 41.1% | 50.1% | 85.4% | 71.8% | 105% | 57.9% | 60.3% | 96.2% | 73.2% | 49.9% | 59.7% | 21.5% | 92.5% | 55.3% | 35.4% | 101% | 60.5% |
| Cc1nn(-c2ccccc2)c2ncnc(N/N=C/c3ccccc3)c12 | 98.1% | 105% | 96.7% | 97.5% | 80.4% | 102% | 81.9% | 83.5% | 103% | 93% | 75% | 97.4% | 96.9% | 107% | 80.4% | 98.1% | 115% | 80.9% |
| CC/C(=C/c1c(O)cccc1OC)c1ccc2c(OC)cccc2[o+]1 | 90.4% | 109% | 101% | 106% | 99.7% | 97.8% | 102% | 109% | 107% | 99.7% | 106% | 98.5% | 97.7% | 101% | 86.4% | 104% | 106% | 98.9% |
| COc1ccc(N2C(=O)c3cc(Cl)ccc3NC2SCc2ccccc2)cc1 (stereo not drawn) | 103% | 107% | 94.8% | 102% | 94.7% | 101% | 99.5% | 105% | 106% | 99.1% | 88.1% | 97.5% | 94.5% | 103% | 85.4% | 73.8% | 106% | 96.9% |
| O=S(=O)(NCCCNc1nccc(-n2cnc3ccccc32)n1)c1ccc(C(F)(F)F)cc1 | 75.4% | 69.7% | 82.5% | 96.3% | 66.7% | 92.5% | 98.1% | 96.8% | 78.3% | 81.1% | 44.7% | 88.2% | 93.4% | 106% | 83.4% | 75.9% | 112% | 79.8% |
| Cc1ccc(CSc2nc(-c3ccc(Cl)cc3)c(C#N)c(N3CCNCC3)n2)cc1 | -10.6% (active) | 69.4% | 92% | 99.7% | 89.3% | 117% | 66.8% | 82.9% | 80.1% | 94.5% | 88.8% | 91% | 81.2% | 83% | 58.5% | 66.9% | 87.2% | 84.7% |
